Marburg entry inh: qHTS for inhibitors of binding or entry into cells for Marburg Virus | Potency, µM (doses to about 37.8 µM), without a hit: top-dose activity change, negative = inhibition, usual class: inhibitors | Marburg virus pseudotyped entry inhibition, cell reporter | AID 540276, 2011 | hit rate 1.8% among 300,000; calls by dose curve; tested in HEK293 cells; further: potency means the concentration at half of the fitted maximal effect
Pf growth 96h: Primary qHTS for delayed death inhibitors of the malarial parasite plastid, 96 hour incubation; AID 504834, 2011; hit rate 6.9% among 320,000; P. falciparum luciferase reporter growth, 96 h; Potency, µM (titrated, usually from 28.7 µM), for inactives: at the top dose activity change, negative = inhibition, most hits filed as inhibitors; further: potency means the concentration at half of the fitted maximal effect
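Compounds incubated with erythrocytes infected by luciferase-expressing P. falciparum (2% hematocrit, 0.05% parasitemia final) for 96 hours, 37 C in 5% CO2. Growth inhibition scored as decreased luciferase luminescence.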
Pf growth 48h: Primary qHTS for delayed death inhibitors of the malarial parasite plastid, 48 hour incubation; hit rate 5.9% among 310,000; P. falciparum luciferase growth in erythrocytes, 48 h; AID 504832, 2011; Potency, µM (series often up to 28.7 µM), for inactives: top-dose activity change, negative = inhibition, hits mostly inhibitors; further: potency means the concentration at half of the fitted maximal effect
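Luciferase-expressing parasites in RBCs, 2% Hct / 0.1% parasitemia final; RPMI 1640 + 0.5% Albumax; 37 C, 5% CO2, one generation; luminescence read-out, lower signal = inhibition.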
HCV inh: qHTS Assay for Inhibitors of Hepatitis C Virus (HCV) | Huh7.5.1 HCVcc-Cre infection, luciferase reporter, 44 h | Potency, µM (top dose mostly 41.8 µM), for the others: at the highest dose activity change, negative = inhibition, hits mostly inhibitors | hit rate 3.4% among 340,000; further: potency means the concentration at half of the fitted maximal effect
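A cell-based infection assay in which seeded cells (1,000 per well) receive test compound after 4 h, are inoculated with HCVcc-Cre at approximately 0.5 moi, and are incubated 44 h before luminescence detection.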
HCMV inh: qHTS Assay for inhibitors of the human cytomegalovirus (HCMV); HFF cells, HCMV-luciferase reporter, 72 h; active compounds read low; activity change, negative = inhibition, % at 57.5 µM; hit rate 4.5% among 410,000; AID 1259415, 2018; in the data active means activity change below about -60%; inconclusive means no clear call, values can overlap the other calls; inactive means above about -39%
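Two compound doses tested in HFFs infected with HCMV-luciferase, MOI 1 PFU/cell, 72 h at 37C. Lysate luminescence read with OneGlo; data normalized against buffer-only and 10uM Salinomycin inhibitor controls.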
LASV entry inh: qHTS for Inhibitors of binding or entry into cells for Lassa Virus; hit rate 1.2% among 300,000; Lassa virus pseudotype entry inhibition, cell reporter; Potency, µM (top dose mostly 37.9 µM), for the others: at the top dose activity change, negative = inhibition, hits mostly inhibitors; calls by dose curve; tested in HEK293 cells; further: potency means the concentration at half of the fitted maximal effect; nearly all actives have a fitted effect of over 50% in size
* = called active by the depositor; [ ] = remark or other dose. Sampled rows, rich in hits. Any-hit rate of the full collection: about 14%. Unless noted, the call rests on the fitted dose curve; in most records, active means well fitted inhibition curve with a large enough effect; inconclusive means small, poorly fitted or top-dose-only effect, or another doubt; inactive means no such curve, though single readings can be large or run the other way. On the % scale 0 is the no-effect control and ±100 the full control effect.

Screening CCOc1ccc2c(c1)C(=NNC(=O)c1ccncc1)c1cc(OCC)ccc1-2 returned Marburg entry inh 3.2µM*, Pf growth 96h 2.1µM*, Pf growth 48h 9.3µM*, HCV inh -4%, HCMV inh -95* and LASV entry inh 6.3µM*.
For COc1ccc(-c2noc(CN(C(=O)c3c(-c4ccccc4Cl)noc3C)C(C)C)n2)cc1 the results were Marburg entry inh -18%, Pf growth 48h 10µM*, HCV inh inconclusive, HCMV inh 38 and LASV entry inh inconclusive.
For CC1CCN(S(=O)(=O)c2ccc(NC(=O)c3cccs3)cc2)CC1 the results were Marburg entry inh inconclusive, Pf growth 96h 5%, Pf growth 48h 4.7µM*, HCV inh inconclusive, HCMV inh -32 and LASV entry inh inconclusive.
CC[C@]12C(=O)N(C)C[C@H]([C@@H]3C(=O)N(Cc4ccccc4)C(=O)[C@@H]31)N2C(=O)c1ccc(C(F)(F)F)cc1 was read as HCV inh 6%.
For O=C(CSc1cccc2cccnc12)N/N=C/c1ccc(O)cc1 the results were Pf growth 96h 10%, Pf growth 48h -13%, HCV inh -19% and HCMV inh 12.
O=C(c1cc(S(=O)(=O)N2CCCCC2)ccc1N1CCOCC1)N1CCN(Cc2ccccc2)CC1 was read as Marburg entry inh 7%[46.1 µM], Pf growth 96h -17%, Pf growth 48h inconclusive, HCV inh -25%, HCMV inh -7 and LASV entry inh inconclusive.
For Cc1ccc(Cl)c(OCC(=O)Nc2ccccc2C(=O)NC2CC2)c1 the results were Pf growth 96h -13%, Pf growth 48h 4%, HCV inh -10% and HCMV inh -100*.
For Cc1cc(C)cc(OCC(=O)Nc2nc3c(s2)CC(C(C)(C)C)CC3)c1 (stereo not drawn) the results were Marburg entry inh -5%[46.1 µM], HCMV inh -3 and LASV entry inh inconclusive.
O=C(Nc1cccc(S(=O)(=O)C(F)F)c1)c1ccc(S(=O)(=O)N2CCCCC2)cc1 was read as Marburg entry inh inconclusive, Pf growth 96h -5%[5.75 µM], Pf growth 48h -15%[5.75 µM], HCV inh inconclusive, HCMV inh inconclusive and LASV entry inh inconclusive.
`CN1CCN(C2=Cc3ccc(Cl)cc3Sc3ccc(F)cc32)CC1` gave Marburg entry inh 7.9µM*, Pf growth 96h 12µM*, Pf growth 48h 13µM*, HCV inh inconclusive, HCMV inh 22 and LASV entry inh inconclusive.
`CCCCNC(=O)c1nc(-c2cccnc2)oc1-c1ccc(OC(F)(F)F)cc1` gave HCMV inh -14.
CCOc1ccc(CSCCNC(=S)Nc2ccc(OC)cc2)cc1 was read as Pf growth 96h inconclusive, Pf growth 48h 8.3µM*, HCV inh 10µM* and HCMV inh -81*.
`CCOC(=O)c1c(C)[nH]c(C(=O)OC)c1CCC(=O)OC` gave Marburg entry inh 12%, Pf growth 96h 3%, Pf growth 48h 15%, HCV inh 10%, HCMV inh 3 and LASV entry inh 2%.
Screening CC(C)COc1cccc(-c2cc(C(=O)Nc3ccon3)c3ccccc3n2)c1 returned Marburg entry inh inconclusive, Pf growth 96h -8%, Pf growth 48h 2.1µM*, HCV inh inconclusive, HCMV inh 7 and LASV entry inh -7%.
For S=c1nn[nH]c2ccccc12 the results were Marburg entry inh inconclusive, HCV inh 7%, HCMV inh -1 and LASV entry inh 1%[46.1 µM].
For CCC1CCc2sc(C(=O)NCC(c3ccccc3OC)N3CCCC3)cc2C1 (stereo not drawn) the results were Pf growth 96h 9.3µM*, Pf growth 48h 10µM*, HCV inh 7.1µM* and HCMV inh inconclusive.
Screening NC(=S)Nc1ccc(F)c(F)c1F returned Pf growth 96h 35%, Pf growth 48h 2.6µM*, HCV inh 30% and HCMV inh -18.

Compound activity as filed in PubChem BioAssay.
